Among the data in PubChem BioAssay (EPA / NIEHS) are outcome and AC50 values, retold here.

Calls of active or inactive are those of the source. How the source made its calls: active means hit-call score of the fitted dose curve at least 0.9, where 1 is the maximum; inactive means score below 0.9.

Common to all, as to details: mRNA level, 48 h; actives raise or lower the signal
Read-out in test [1]: Alkaline Phosphatase, Placental (ALPP) gene, ALPP (gene 250)
Description: LTEA_HepaRG_ALPP: Life Technologies and Expression Analysis (LTEA) Assay for Alkaline Phosphatase, Placental (ALPP) gene using HepaRG (AID 2283468). Summed up: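 HepaRG, 48 h plating then 48 h dosing, serum-free induction medium, 0.5% DMSO. 8 conc, half-log, max 100 uM, duplicates. Endpoint: ALPP transcript by qRT-PCR, housekeeping-normalized; gain or loss fitted vs DMSO.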

Read-out in test [2]: Bcl-2 (BAD) gene, BAD (gene 572)
Description: LTEA_HepaRG_BAD: Life Technologies and Expression Analysis (LTEA) Assay for Bcl-2 (BAD) gene using HepaRG (AID 2283469). Put shortly: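 Activity values reflect up- or down-regulation of BAD mRNA in human HepaRG hepatic cells treated 48 h in serum-free medium, with eight-point half-log dosing capped at 100 uM and 0.5% DMSO vehicle.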

Read-out in test [3]: Bcl-2 (BAX) gene, BAX (gene 581)
Kind of test: LTEA_HepaRG_BAX: Life Technologies and Expression Analysis (LTEA) Assay for Bcl-2 (BAX) gene using HepaRG (AID 2283470). Summed up:
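Cells were thawed, plated for 48 h, moved to serum-free induction medium and dosed for 48 h (highest concentration 100 uM, half-log steps, 0.5% DMSO). Total RNA was then analysed for BAX expression by qRT-PCR.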

Read-out in test [4]: adenosine kinase (ADK) gene, ADK (gene 132)
Description: LTEA_HepaRG_ADK: Life Technologies and Expression Analysis (LTEA) Assay for adenosine kinase (ADK) gene using HepaRG (AID 2283471). Summed up:
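HepaRG (human liver), 48 h chemical exposure, 8-pt half-log series, top 100 uM, 0.5% DMSO vehicle. Readout: ADK mRNA by qRT-PCR vs housekeeping genes; bidirectional curve fit relative to DMSO baseline.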

Read-out in test [5]: Alpha-fetoprotein (AFP) gene, AFP (gene 174)
Description: LTEA_HepaRG_AFP: Life Technologies and Expression Analysis (LTEA) Assay for Alpha-fetoprotein (AFP) gene using HepaRG (AID 2283472). Put shortly:
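Chemicals were tested on differentiated HepaRG cells for 48 hours at eight concentrations up to 100 uM, with 0.5% DMSO as vehicle. AFP expression was then quantified by qRT-PCR and analyzed for gain or loss relative to DMSO.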

Read-out in a further test: BCL2L11 (gene 10018)
Kind of test: LTEA_HepaRG_BCL2L11: Life Technologies and Expression Analysis (LTEA) Assay for Bcl-2 (BCL2L11) gene using HepaRG (AID 2283473). Put shortly:
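Read-out is BCL2L11 transcript level by qRT-PCR, normalized to three housekeeping genes and fitted bidirectionally against 0.5% DMSO vehicle. HepaRG cells received chemicals for 48 h in serum-free induction medium, 100 uM down in half-log dilutions.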

Read-out in test [6]: Apoptosis regulator Bcl-2 (Homo sapiens) (UniProt P10415)
Description: LTEA_HepaRG_BCL2: Life Technologies and Expression Analysis (LTEA) Assay for Bcl-2 gene using HepaRG (AID 2283475).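 Further: BCL2 transcript by TaqMan qRT-PCR normalised to ACTB GAPDH and POLR2A.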 Summed up: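 Plated human HepaRG cells are exposed to test chemicals for 48 h across eight concentrations from 100 uM downward in half-log steps (0.5% DMSO). BCL2 expression is then measured by qRT-PCR with housekeeping normalisation and fitted bidirectionally against vehicle.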

Read-out in test [7]: Bcl-2 (BID) gene, BID (gene 637)
Description: LTEA_HepaRG_BID: Life Technologies and Expression Analysis (LTEA) Assay for Bcl-2 (BID) gene using HepaRG (AID 2283476). Summed up:
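Cells are plated, cultured 48 h, switched to serum-free induction medium, then dosed 48 h (100 uM top, half-log steps, 0.5% DMSO). RNA is isolated and BID expression read by qRT-PCR.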

Read-out in another test: Caspase-3 (Homo sapiens) (UniProt P42574)
Description: LTEA_HepaRG_CASP3: Life Technologies and Expression Analysis (LTEA) Assay for cysteine-aspartic acid protease (CASP3) using HepaRG (AID 2283477). Put shortly:
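Read-out is CASP3 mRNA level by TaqMan qRT-PCR in human HepaRG cells after 48 h chemical exposure. Eight half-log concentrations topping at 100 uM were tested in 0.5% DMSO; gain or loss was fitted relative to DMSO.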

Read-out in test [8]: Cytochrome P450 (CYP24A1), CYP24A1 (gene 1591)
Description: LTEA_HepaRG_CYP24A1: Life Technologies and Expression Analysis (LTEA) Assay for Cytochrome P450 (CYP24A1) using HepaRG (AID 2283478). Put shortly:
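HepaRG, 48 h chemical exposure, 8-pt half-log CRC from 100 uM, 0.5% DMSO vehicle, duplicates. Endpoint: CYP24A1 mRNA by Fluidigm TaqMan qRT-PCR, normalized ACTB/GAPDH/POLR2A; gain/loss fit vs DMSO.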

Read-out in test [9]: Cytochrome P450 (CYP1A2), CYP1A2 (gene 1544)
Description: LTEA_HepaRG_CYP1A2: Life Technologies and Expression Analysis (LTEA) Assay for Cytochrome P450 (CYP1A2) using HepaRG (AID 2283479). Summed up: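 CYP1A2 transcript induction or loss, quantified by Fluidigm qRT-PCR against three housekeeping genes, was fitted bidirectionally against 0.5% DMSO controls. Human HepaRG cells received eight half-log concentrations from 100 uM over 48 h.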

Read-out in test [10]: Cytochrome P450 (CYP2B6), CYP2B6 (gene 1555)
Description: LTEA_HepaRG_CYP2B6: Life Technologies and Expression Analysis (LTEA) Assay for Cytochrome P450 (CYP2B6) using HepaRG (AID 2283481). Summed up: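 HepaRG cells plated 48 h, switched to serum-free induction medium, then dosed 48 h (8 points, half-log from 100 uM, 0.5% DMSO). RNA isolated; CYP2B6 expression measured by qRT-PCR; gain or loss fitted relative to DMSO.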

Read-out in test [11]: Cytochrome P450 2C19 (Homo sapiens) (UniProt P33261)
Kind of test: LTEA_HepaRG_CYP2C19: Life Technologies and Expression Analysis (LTEA) Assay for CYP2C19 using HepaRG (AID 2283482). Summed up: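 Transcript levels of CYP2C19 were quantified by qRT-PCR after HepaRG cells were treated for 48 hours with test chemicals up to 100 uM (eight half-log concentrations, 0.5% DMSO vehicle). Gain or loss of signal was fitted relative to DMSO.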

Read-out in another test: CYP2C8 (gene 1558)
Description: LTEA_HepaRG_CYP2C8: Life Technologies and Expression Analysis (LTEA) Assay for CYP2C8 using HepaRG (AID 2283483). Put shortly: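 This is a transcriptional endpoint in HepaRG cultures: 48 h exposure, highest concentration 100 uM. CYP2C8 mRNA is quantified by TaqMan qRT-PCR.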

Read-out in another test: CYP2C9 (gene 1559)
Kind of test: LTEA_HepaRG_CYP2C9: Life Technologies and Expression Analysis (LTEA) Assay for CYP2C9 using HepaRG (AID 2283484). Put shortly:
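Eight-point concentration-response (highest 100 uM, half-log dilutions) in HepaRG cells for 48 h; CYP2C9 expression by qRT-PCR normalized to ACTB, GAPDH, POLR2A. Bidirectional fit, DMSO baseline.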

Read-out in another test: CYP2E1 (gene 1571)
Description: LTEA_HepaRG_CYP2E1: Life Technologies and Expression Analysis (LTEA) Assay for CYP2E1 using HepaRG (AID 2283485). Put shortly:
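Readout is qRT-PCR of CYP2E1 mRNA, normalized to three housekeeping genes and fitted bidirectionally against 0.5% DMSO. HepaRG cells were dosed 48 h at eight concentrations, highest 100 uM with half-log dilutions.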

Read-out in another test: CYP4A11 (gene 1579)
Description: LTEA_HepaRG_CYP4A11: Life Technologies and Expression Analysis (LTEA) Assay for CYP4A11 using HepaRG (AID 2283486). Summed up: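 HepaRG, 48 h chem exposure, 8 conc (100 uM top, half-log), 0.5% DMSO vehicle; qRT-PCR readout, housekeeping-gene normalized; bidirectional curve fit vs DMSO baseline.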

Read-out in test [12]: Cytochrome P450 3A4 (Homo sapiens) (UniProt P08684)
Description: LTEA_HepaRG_CYP3A4: Life Technologies and Expression Analysis (LTEA) Assay for CYP3A4 using HepaRG (AID 2283487). Summed up: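 CYP3A4 transcript measured by TaqMan qRT-PCR and normalized to three housekeeping genes after 48 h chemical exposure of human HepaRG cells. Top concentration 100 uM, half-log steps, 0.5% DMSO vehicle; gain or loss fitted against DMSO baseline.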

Read-out in test [13]: DNA damage-inducible transcript 3 (DDIT3), DDIT3 (gene 1649)
Description: LTEA_HepaRG_DDIT3: Life Technologies and Expression Analysis (LTEA) Assay for DNA damage-inducible transcript 3 (DDIT3) using HepaRG (AID 2283488). Put shortly: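 Cells are human HepaRG liver cells treated for 48 h with eight half-log concentrations up to 100 uM in 0.5% DMSO. Transcript levels come from qRT-PCR normalized to three housekeeping genes, with activity fitted in both directions relative to vehicle.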

Read-out in test [14]: Pro-epidermal growth factor (Homo sapiens) (UniProt P01133)
Description: LTEA_HepaRG_EGF: Life Technologies and Expression Analysis (LTEA) Assay for Epidermal growth factor (EGF) using HepaRG (AID 2283489). Put shortly: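 HepaRG, 48 h dosing, 100 uM top, half-log x8, 0.5% DMSO. Readout: TaqMan qRT-PCR (Fluidigm array), housekeeping-normalized. Gain or loss of signal fit vs DMSO.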

Chain of Cytochrome P450 2C19 (Homo sapiens) (P33261 whole entry, looked up): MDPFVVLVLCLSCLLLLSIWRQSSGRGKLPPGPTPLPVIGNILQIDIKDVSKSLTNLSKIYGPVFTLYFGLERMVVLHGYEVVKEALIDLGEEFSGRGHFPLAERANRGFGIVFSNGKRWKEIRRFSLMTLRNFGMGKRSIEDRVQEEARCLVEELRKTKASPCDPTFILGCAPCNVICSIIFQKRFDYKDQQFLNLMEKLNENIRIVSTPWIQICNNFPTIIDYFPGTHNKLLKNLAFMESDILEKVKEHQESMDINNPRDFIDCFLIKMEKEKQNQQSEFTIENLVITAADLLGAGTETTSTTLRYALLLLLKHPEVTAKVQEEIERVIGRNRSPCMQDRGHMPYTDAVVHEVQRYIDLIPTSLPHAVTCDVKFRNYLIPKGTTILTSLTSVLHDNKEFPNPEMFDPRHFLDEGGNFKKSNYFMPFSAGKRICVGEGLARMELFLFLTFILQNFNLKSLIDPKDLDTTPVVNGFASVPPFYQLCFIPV
Chain of Cytochrome P450 3A4 (Homo sapiens) (P08684 whole entry, looked up): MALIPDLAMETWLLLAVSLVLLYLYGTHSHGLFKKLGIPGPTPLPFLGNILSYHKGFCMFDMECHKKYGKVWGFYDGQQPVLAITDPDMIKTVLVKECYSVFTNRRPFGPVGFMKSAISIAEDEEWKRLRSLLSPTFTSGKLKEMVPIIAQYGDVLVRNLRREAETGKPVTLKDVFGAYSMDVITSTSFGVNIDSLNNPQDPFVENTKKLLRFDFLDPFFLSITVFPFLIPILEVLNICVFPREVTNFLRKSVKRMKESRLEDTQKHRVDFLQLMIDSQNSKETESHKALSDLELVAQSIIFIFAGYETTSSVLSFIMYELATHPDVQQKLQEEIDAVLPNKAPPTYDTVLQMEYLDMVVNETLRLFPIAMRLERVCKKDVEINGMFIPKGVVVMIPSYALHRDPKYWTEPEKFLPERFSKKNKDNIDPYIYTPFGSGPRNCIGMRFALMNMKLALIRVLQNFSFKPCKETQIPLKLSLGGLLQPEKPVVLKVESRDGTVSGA
Chain of Caspase-3 (Homo sapiens) (P42574 whole entry, looked up): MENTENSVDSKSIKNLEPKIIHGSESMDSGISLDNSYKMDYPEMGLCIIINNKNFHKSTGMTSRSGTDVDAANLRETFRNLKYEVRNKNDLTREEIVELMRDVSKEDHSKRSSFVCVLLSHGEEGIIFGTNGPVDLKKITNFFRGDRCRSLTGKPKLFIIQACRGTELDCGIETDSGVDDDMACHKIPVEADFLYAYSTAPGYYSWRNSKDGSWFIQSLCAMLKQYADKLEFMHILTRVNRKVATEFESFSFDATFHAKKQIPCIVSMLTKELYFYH
Chain of Apoptosis regulator Bcl-2 (Homo sapiens) (P10415 whole entry, looked up): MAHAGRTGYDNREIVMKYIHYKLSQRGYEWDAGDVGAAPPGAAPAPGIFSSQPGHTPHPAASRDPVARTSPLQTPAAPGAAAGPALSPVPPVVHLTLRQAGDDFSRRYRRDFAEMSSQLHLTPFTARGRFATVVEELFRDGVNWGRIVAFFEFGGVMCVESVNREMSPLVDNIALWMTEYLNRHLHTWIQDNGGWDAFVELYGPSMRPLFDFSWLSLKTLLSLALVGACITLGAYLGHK

As to `Cc1cc(C)cc(C)c1`, the outcome (in test [1]; in test [2]; in test [3]; in [4]; in [5]; with BCL2L11 (gene 10018)) was inactive. For the same compound, the compound was classed as inactive (in test [6]; in [7]; in the test with Caspase-3 (Homo sapiens); in test [8]; in test [9]; in test [10]). For the same compound, the compound was called inactive (in test [11]; in the test with CYP2C8 (gene 1558); in the test with CYP2C9 (gene 1559); in the test with CYP2E1 (gene 1571); in the test with CYP4A11 (gene 1579); in test [12]). Moreover, the call in test [13] and in [14] was inactive.

Consider `COc1ccccc1N`, for which the compound was classed as inactive (in test [1]; in test [2]; in [3]; in [4]; in [5]; with BCL2L11 (gene 10018)). Also, the result (in [6]; in test [7]; with Caspase-3 (Homo sapiens); in test [8]; in test [9]; in test [11]) was inactive. The call (with CYP2C8 (gene 1558); in the test with CYP2C9 (gene 1559); with CYP2E1 (gene 1571); with CYP4A11 (gene 1579); in test [12]; in [13]) was inactive. Moreover, the result in test [14] was inactive. Besides, the AC50 in test [10] was 24.3 µM (active).

On to `CC(C)O.CC(C)O.OCCN(CCO)CCO.OCCN(CCO)CCO.[Ti]`, for which the compound was classed as inactive (in test [1]; in test [2]; in test [3]; in [4]; in test [5]; with BCL2L11 (gene 10018)). Besides, the outcome (in test [6]; in test [7]; with Caspase-3 (Homo sapiens); in test [8]; in test [9]; in test [11]) was inactive. In addition, the compound was classed as inactive (with CYP2C8 (gene 1558); with CYP2C9 (gene 1559); in the test with CYP4A11 (gene 1579); in test [12]; in test [13]; in test [14]). Moreover, in the test with CYP2E1 (gene 1571), the AC50 was 50 µM (active).

In the case of `Oc1cc(Cl)c(Cl)cc1Cl`, the result (in [1]; in test [2]; in test [3]; in test [4]; in test [5]; in the test with BCL2L11 (gene 10018)) was inactive. Also, the compound was classed as inactive (in [6]; in test [7]; with Caspase-3 (Homo sapiens); in [8]; in test [9]; in test [10]). Moreover, the compound was called inactive (in test [11]; with CYP2C8 (gene 1558); with CYP2C9 (gene 1559); with CYP2E1 (gene 1571); in the test with CYP4A11 (gene 1579); in [12]). Besides, the result in test [13] and in [14] was inactive.

Turning to `Oc1c(Cl)cc(Cl)cc1Cl`, the compound was classed as inactive (in test [1]; in test [2]; in test [3]; in test [4]; in [5]; with BCL2L11 (gene 10018)). Moreover, the result (in [6]; in test [7]; in the test with Caspase-3 (Homo sapiens); in test [13]; in test [14]) was inactive.

For `OCCN(CCO)CCO`, the call (in [1]; in [2]; in test [3]; in test [4]; in test [5]; with BCL2L11 (gene 10018)) was inactive. For the same compound, the compound was classed as inactive (in test [6]; in test [7]; in the test with Caspase-3 (Homo sapiens); in [8]; in test [9]; in test [11]). The call (with CYP2C8 (gene 1558); with CYP2C9 (gene 1559); in the test with CYP2E1 (gene 1571); with CYP4A11 (gene 1579); in [12]; in test [13]) was inactive. The compound was called inactive in [14]. For the same compound, in test [10], the concentration at half-maximal activity (AC50) was 21.1 µM (active).

Regarding `Clc1cccc(Cl)c1Cl`, the call (in [1]; in [2]; in [3]; in test [4]; in test [5]; with BCL2L11 (gene 10018)) was inactive. Further, the compound was called inactive (in test [6]; in test [7]; with Caspase-3 (Homo sapiens); in test [8]; in test [9]; in test [10]). Besides, the outcome (in [11]; with CYP2C8 (gene 1558); with CYP2C9 (gene 1559); in the test with CYP2E1 (gene 1571); in the test with CYP4A11 (gene 1579); in test [12]) was inactive. For the same compound, the call in [13] and in test [14] was inactive.

A word on the AC50: it is the concentration giving half of the maximal activity seen.
